{"source": "ChEMBL document CHEMBL3988442", "about": "“University of Dundee, Small-Polar-MMV Screening Library” (2021)", "note": "Screen size: about 48,000 compounds; about 13,000 (27%) showed an effect of 50% or more. The list shows a part of the results.", "data": [{"system": "Wolbachia pipientis", "assay": "Anti-Wolbachia Cell-Based Screen", "format": "functional", "set-up": "scale not given: in the data most compounds retested in dose-response had high values", "settings": "5 µM", "units": {"Percent Effect": "%"}, "values": [{"compound": "CC(C)C(=O)N1CCC2(CN(CC3CCCC3)C2)C1.O=C(O)C(F)(F)F", "Percent Effect": -3.433}, {"compound": "OCCCN1CCCC1c1ccc(Br)cc1", "note": "(stereo unspecified)", "Percent Effect": -3.155}, {"compound": "CC(C)(CNc1ccccc1S(=O)(=O)C(F)F)N1CCOCC1", "Percent Effect": 14.98}, {"compound": "COc1ccc(C(C(=O)O)N(C)Cc2ccon2)cc1Cl", "note": "(stereo unspecified)", "Percent Effect": 4.9}, {"compound": "CCCN1CCCn2nc(CNC(=O)CN(C)C3CCCC3)cc2C1", "Percent Effect": -1.804}, {"compound": "COC(=O)c1cccc(C(=O)N(C)Cc2ccsc2)c1", "Percent Effect": 77.93}, {"compound": "CC(=O)NCCOc1cccc(Br)c1", "Percent Effect": 0.6269}, {"compound": "O=C(NC1CCN(c2ccc(-c3ccccc3F)nn2)C1)C1CCC1", "note": "(stereo unspecified)", "Percent Effect": -17.95}, {"compound": "CCOc1cc(C)ccc1NS(=O)(=O)c1cc(C)c(C(=O)O)s1", "Percent Effect": -7.525}, {"compound": "CCCC(Nc1nc(COCC)nc2c1CCNCC2)c1nccn1C", "note": "(stereo unspecified)", "Percent Effect": 3.628}, {"compound": "O=C(NCCN1CCNCC1)c1nc2ccccc2c(=O)[nH]1", "Percent Effect": -2.833}, {"compound": "O=C(Cc1nc(-c2ccncc2)n[nH]1)NCCCN1CCOCC1", "Percent Effect": 108.4}, {"compound": "Cc1csc(N2CCN(C(=O)CCc3ccccn3)CC2)n1", "Percent Effect": 1.737}, {"compound": "CN(Cc1cnccn1)C(=O)c1ccc(CSc2nnc[nH]2)o1", "Percent Effect": -27.79}, {"compound": "COc1ccc(CNCc2ccnc(N3CCCCC3)c2)cc1OC", "Percent Effect": 4.647}, {"compound": "CCNc1ncc(C(=O)N[C@@H](C)[C@H](O)c2ccccc2)cn1", "Percent Effect": -5.841}, {"compound": "COCCN1CCc2ncnc(NC(C)C)c2CC1.O=C(O)C(F)(F)F", "Percent Effect": 87.2}, {"compound": "O=C(NCCc1cccs1)NCC(O)c1cccc(F)c1", "note": "(stereo unspecified)", "Percent Effect": 94.53}, {"compound": "O=C(C1CCOCC1)N1CC[C@H](O)[C@@H]1Cc1cccnc1", "Percent Effect": 108.8}, {"compound": "CC(NC(=O)NCCc1ccc(Cl)s1)c1ccccn1", "note": "(stereo unspecified)", "Percent Effect": 158}, {"compound": "Cc1cnn(C2CCCN(C(=O)c3ccc(-n4ccnc4)cc3)C2)c1", "note": "(stereo unspecified)", "Percent Effect": 97.92}, {"compound": "COC(=O)N1CC[C@@]2(O)CCCC[C@H]2[C@@H]1c1ccc2c(c1)OCO2", "Percent Effect": 122.6}, {"compound": "CCOCC(=O)N1C[C@@H](O)[C@H](NC(C)=O)C1", "Percent Effect": 181}, {"compound": "Cc1cccnc1CN1CCOC(Cc2cccc3ccccc23)C1", "note": "(stereo unspecified)", "Percent Effect": -2.143}, {"compound": "CCOc1ccc(N(CCC#N)C(=O)c2ccc(OC)nc2)cc1", "Percent Effect": 22.48}, {"compound": "Cc1cc(C)cc(CN2C[C@@H]3OCCN(S(=O)(=O)N(C)C)[C@@H]3C2)c1", "Percent Effect": -1.729}, {"compound": "O=C(Cn1ccc2ccc(Br)cc21)NC[C@@H]1CCCN2CCCC[C@H]12", "Percent Effect": 19.6}, {"compound": "Cc1ncsc1-c1nc(-c2cccc(CN3CCOCC3)c2)no1", "Percent Effect": 1.772}, {"compound": "O=C(N[C@@H]1CN(Cc2cccs2)[C@@H]2CCCO[C@@H]21)c1cscn1.O=C(O)C(F)(F)F", "Percent Effect": 6.119}, {"compound": "O=C(CN1CCCC(c2ccc(C(=O)O)cc2)C1)NC1CC1", "note": "(stereo unspecified)", "Percent Effect": -9.643}, {"compound": "Cc1cccc(C(=O)NCc2ccc(S(N)(=O)=O)cc2)n1", "Percent Effect": -0.8879}, {"compound": "CCCc1cnc(C)nc1NCCc1nc(C)cc(=O)[nH]1", "Percent Effect": 11.65}, {"compound": "CCc1nc(C2CCCN2Cc2nc(CCOC)no2)no1", "note": "(stereo unspecified)", "Percent Effect": -0.7381}, {"compound": "c1ccc2c(c1)OCCC2NCc1ccc(N2CCOCC2)cc1", "note": "(stereo unspecified)", "Percent Effect": 6.608}, {"compound": "CNc1nccc(-c2cnc3sc(C)c(C)n3c2=O)n1", "Percent Effect": 88.7}, {"compound": "O=S(=O)(NCCc1nnc2ccccn12)c1cccnc1", "Percent Effect": -2.198}, {"compound": "COCCn1cc(NC(=O)C(C)CCc2ccccc2F)ccc1=O", "note": "(stereo unspecified)", "Percent Effect": -6.604}, {"compound": "CCc1ocnc1C(=O)N1CCC(C2CCN(c3ncccn3)CC2)C1", "note": "(stereo unspecified)", "Percent Effect": -3.497}, {"compound": "OCCn1cc(CN2CCN(CCOCC(F)(F)F)CC2)cn1", "Percent Effect": 2.281}, {"compound": "CN(C)C(=O)CN1CCC2(CC1)COC2", "Percent Effect": -28.68}, {"compound": "CN1CCC(c2nccnc2Nc2cnccn2)CC1", "Percent Effect": 94.48}, {"compound": "CC(C)N(C)CCNC(=O)NCc1ccccc1-n1cccn1", "Percent Effect": -1.809}, {"compound": "Cc1ccc(F)cc1-n1c(CN(C)S(C)(=O)=O)n[nH]c1=O", "Percent Effect": 117.3}, {"compound": "O=S(=O)(Cc1ccccc1F)NCCCN1CCCCC1", "Percent Effect": -1.108}, {"compound": "Cc1cccc2[nH]c(C3CCN(C(=O)c4cnc(O)cc4O)CC3)nc12", "Percent Effect": -25}, {"compound": "CN(C)C(C(=O)N1CCC(N2CCSCC2)CC1)c1ccccc1F", "note": "(stereo unspecified)", "Percent Effect": 11.01}, {"compound": "CSCC(CCO)Nc1cccc(C(F)(F)F)n1", "note": "(stereo unspecified)", "Percent Effect": -4.466}, {"compound": "O=C(O)C(F)(F)F.O=C(c1ccccn1)N1CC[C@H]2[C@H]1CCN2S(=O)(=O)C1CC1", "Percent Effect": -10.64}, {"compound": "O=C(N1CCOCC1)N1CCN(c2ccc(Cl)nn2)C(=O)C1", "Percent Effect": 98.36}, {"compound": "CC1(C)OCC(CNC(=O)c2cnn(-c3ccc(Cl)cc3)c2N)O1", "note": "(stereo unspecified)", "Percent Effect": -2.312}, {"compound": "Cc1ccc(C(=O)NCCCNS(C)(=O)=O)c(=O)[nH]1", "Percent Effect": 10.14}, {"compound": "CCc1n[nH]c(C2CN(C(=O)c3cnc(C)nc3CC)CCO2)n1", "note": "(stereo unspecified)", "Percent Effect": 106.1}, {"compound": "Cc1cc(N(C)C)nc(C2CCNC2)n1.Cl.Cl", "note": "(stereo unspecified)", "Percent Effect": 120.8}, {"compound": "O=S1(=O)CCC(CNS(=O)(=O)N2CCc3ccccc3C2)C1", "note": "(stereo unspecified)", "Percent Effect": 5.684}, {"compound": "Cc1nc(Nc2ccccn2)cc(N2CCN(S(C)(=O)=O)CC2)n1", "Percent Effect": -12.78}, {"compound": "O=C(Cc1cccs1)N1CCC2(CCCN(CC3CCOCC3)C2)C1", "note": "(stereo unspecified)", "Percent Effect": -3.748}, {"compound": "CC(C)c1nc(C2CCCN2CC(=O)N2CCNC2=O)no1", "note": "(stereo unspecified)", "Percent Effect": 0.9306}, {"compound": "COc1cc(F)c(-n2cnc(CCNC(C)=O)c2)cc1F", "Percent Effect": -17.55}, {"compound": "CC(C)c1nnc(NC(=O)N2CCN(C)CC2c2ccccc2)s1", "note": "(stereo unspecified)", "Percent Effect": 2.354}, {"compound": "COCCN1CCCC2(CCN(c3nc(C)nc4c3CCC4)C2)C1=O", "note": "(stereo unspecified)", "Percent Effect": -6.714}, {"compound": "COc1ccc(C(=O)N2CC(=O)N(Cc3cccs3)CC(O)C2)cc1", "note": "(stereo unspecified)", "Percent Effect": 106.6}, {"compound": "COc1cccc2c1OCC(C(=O)N1CCN(S(C)(=O)=O)CC1)C2", "note": "(stereo unspecified)", "Percent Effect": 0.5994}, {"compound": "O=C(CN1CCS(=O)(=O)CC1)NC1CCCc2ccccc21", "note": "(stereo unspecified)", "Percent Effect": 8.057}, {"compound": "NC(=O)c1cncc(Oc2cccc(CN3CCCC3)c2Cl)n1", "Percent Effect": 9.192}, {"compound": "CS(=O)(=O)NCCC1CCCN(Cc2ccccc2F)C1", "note": "(stereo unspecified)", "Percent Effect": -31.18}, {"compound": "CN(C)C(=O)N1Cc2nnn(C)c2C(COCc2cccnc2)C1.O=C(O)C(F)(F)F", "note": "(stereo unspecified)", "Percent Effect": -1.037}, {"compound": "Cc1nc(C2CCCN2CCCS(=O)(=O)N(C)C)no1", "note": "(stereo unspecified)", "Percent Effect": -21.09}, {"compound": "CN(C)C(=O)c1cc2ncc(C(=O)NC3CCCC3)cc2n1C", "Percent Effect": 130.7}, {"compound": "CC(C)c1nccn1C1CCCN(C(=O)c2ccnc(N(C)C)c2)C1", "note": "(stereo unspecified)", "Percent Effect": -0.8202}, {"compound": "COc1c(C)cnc(CN2CCCCC2Cn2nc(C)nc2C)c1C", "note": "(stereo unspecified)", "Percent Effect": 6.225}, {"compound": "Cn1ccc(C(=O)N(CC(F)(F)F)c2cccc(Cl)c2)cc1=O", "Percent Effect": -11.93}, {"compound": "COCC(=O)NC[C@]12COC[C@H]1CN(Cc1ccc3c(c1)OCO3)C2.O=C(O)C(F)(F)F", "Percent Effect": 110}, {"compound": "O=C(CC1COCCN1)NCCc1nc(-c2ccccn2)no1", "note": "(stereo unspecified)", "Percent Effect": -14.35}, {"compound": "CCNC(=O)N1C[C@@H]2OCC(=O)N(CC3CCCCC3)[C@@H]2C1", "Percent Effect": -5.369}, {"compound": "CN(C(=O)c1cccc(Cl)c1)C1CCN(c2ccccn2)CC1", "Percent Effect": 127.4}, {"compound": "CN(Cc1cccs1)C(=O)c1ccc(N2CCOCC2)c(F)c1", "Percent Effect": -5.296}]}]}
